# The list is not random: actives were taken first. Their share in the collection is about 21%.
# DT40 TDP1 CPT: DT40-hTDP1 cell growth loss with CPT; AID 686979; 420,000 compounds, 12% hits; Potency, µM (doses to about 46.2 µM), without a hit: top-dose activity change, negative = growth inhibition, most hits filed as inhibitors; chicken DT40 Tdp1-/-;hTDP1 cells + 20 nM CPT, ATP luminescence, 48 h; further: potency means the concentration at half of the fitted maximal effect; nearly all actives have a fitted effect of over 55% in size
#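 Chicken DT40 Tdp1-/- cells complemented with human TDP1, 400 cells/well, exposed to compounds plus 20 nM camptothecin for at least 48 h at 37 C; viability read as ATP content by CellTiter-Glo luminescence.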
# ELG1 repair inh: inhibitors of ELG1-dependent DNA repair in HEK293T cells. HEK293T ELG1-luciferase reporter, luminescence, 16 h; DNA damage induced by 5-fluorouridine. Potency, µM (doses to about 46.1 µM), without a hit: top-dose activity change, negative = inhibition, hits mostly inhibitors. 330,000 compounds, 2.3% hits; further: potency means the concentration at half of the fitted maximal effect; nearly all actives have a fitted effect of over 55% in size
#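 Reporter activity after DNA damage by 5-fluorouridine is monitored. Compound-treated cells incubate 16 hr at 37 °C, then ONE-Glo is added for 30 min before luminescence reading.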
# Gal4-VP16 FLuc: counter-screen for ROR gamma inhibitors: Gal4-VP16 reporter; Drosophila S2 Gal4-VP16 UAS-luciferase, luminescence, 20 h; Potency, µM (series often up to 53.6 µM), without a hit: at the highest dose activity, negative = inhibition, most hits filed as inhibitors; 310,000 compounds, 3.5% hits; AID 2546;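 further: Gal4-VP16 expression switched on by copper sulfate through the metallothionein promoter; potency means the concentration at half of the fitted maximal effect; nearly all actives have a fitted effect of over 50% in size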
# IL1B secr inh: inflammasome signaling inhibition, IL-1 beta readout; THP-1 LPS/ATP IL-1B secretion, AlphaLISA, 16 h; hits give low values; activity change, % at 57.5 µM; 360,000 compounds, 4.7% hits; in the data active means activity change below about -50%; inconclusive means mostly about -30% to -49%
#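 THP-1 cells pretreated 1 hr with compounds (up to 57.5 uM final), then stimulated with LPS (250 ng/mL final) plus ATP (1.25 mM final); secreted IL-1B measured by AlphaLISA after 16 hr, decreased signal indicating inhibition.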
# RORg inh: blocks mouse ROR gamma transcriptional activity; Drosophila S2 Gal4-RORgamma UAS-luciferase reporter, 20 h; 310,000 compounds, 5.4% hits; Potency, µM (titrated, usually from 53.6 µM), inactives show at the highest dose activity change, negative = inhibition, most hits filed as inhibitors; further: potency means the concentration at half of the fitted maximal effect; nearly all actives have a fitted effect of over 60% in size
# Target sequence (P51450 whole entry, looked up, the tested form may be a part): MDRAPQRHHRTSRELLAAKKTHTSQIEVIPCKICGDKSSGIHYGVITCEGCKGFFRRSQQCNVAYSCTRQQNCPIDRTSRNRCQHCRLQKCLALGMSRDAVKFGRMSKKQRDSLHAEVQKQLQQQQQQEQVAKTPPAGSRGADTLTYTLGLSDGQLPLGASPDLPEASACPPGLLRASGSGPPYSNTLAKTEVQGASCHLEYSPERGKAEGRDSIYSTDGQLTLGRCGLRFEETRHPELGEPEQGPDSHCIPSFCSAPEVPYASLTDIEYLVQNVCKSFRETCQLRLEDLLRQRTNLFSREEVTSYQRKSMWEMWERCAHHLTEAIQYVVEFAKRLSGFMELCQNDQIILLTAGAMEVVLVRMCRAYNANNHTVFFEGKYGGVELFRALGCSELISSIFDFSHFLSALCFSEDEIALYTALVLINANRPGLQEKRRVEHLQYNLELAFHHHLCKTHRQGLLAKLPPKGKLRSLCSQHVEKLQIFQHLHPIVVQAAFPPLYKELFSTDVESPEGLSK
#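 Compounds are pin-transferred onto Drosophila Schneider cells expressing a copper-inducible Gal4–ROR gamma transactivation domain fusion. After 1 hr, copper sulfate is added to 700 uM final; luciferase is read 20 hr later.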
# TDP1 cell noCPT: qHTS for Inhibitors of human tyrosyl-DNA phosphodiesterase 1 (TDP1): qHTS in cells in absence of CPT; DT40 Tdp1-/- hTDP1 cells, no CPT, ATP luminescence, 48 h; Potency, µM (top dose mostly 46.2 µM), for inactives: at the highest dose activity change, negative = growth inhibition, usual class: inhibitors; 420,000 compounds, 15% hits; AID 686978, 2013; further: potency means the concentration at half of the fitted maximal effect; nearly all actives have a fitted effect of over 55% in size
#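 Growth kinetics read by CellTiter-Glo luminescence after ≥48 hr at 37 °C. Cells: DT40 Tdp1-/- stably carrying human TDP1, 400 per well, compound exposure in the absence of CPT (DMSO vehicle).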
# An asterisk follows results filed as active; ? = inconclusive; / = not tested or not shown; [ ] = dose if it differs, or a comment. Unless noted, the call rests on the fitted dose curve; in most records, active means well fitted curve in the direction sought with a large enough effect; inconclusive means small, poorly fitted or top-dose-only effect, or another doubt; inactive means no such curve, though single readings can be large; an effect the other way counts as inactive or inconclusive. On the % scale 0 is the no-effect control and ±100 the full control effect.
SMILES,DT40 TDP1 CPT,ELG1 repair inh,Gal4-VP16 FLuc,IL1B secr inh,RORg inh,TDP1 cell noCPT
CCOC(=O)C1(C)CCCN(C(=O)c2cccc(OC(F)(F)F)c2)C1 (stereo unspecified),?,/,/,-6,/,?
CCC(=O)N1CCC2(CC1)Oc1ccc(F)cc1C(=O)C21CC(c2ccc(Cl)cc2)=NO1 (stereo unspecified),?,-5%,-3%,?,32%,26µM*
CC(=O)c1ccc(NC(=O)C2=CC(c3ccc(C)cc3)=NS(=O)(=O)N2C)cc1,8.2µM*,/,/,/,/,4.1µM*
CCCNC(=O)c1cc(C2CCCCN2C(=O)c2ccc3ccccc3c2)on1 (stereo unspecified),?,/,/,1,/,?
COc1ccc(C(CNC(=O)c2ccc(C)c(S(=O)(=O)N3CCOCC3)c2)N2CCCC2)cc1 (stereo unspecified),-15%,/,/,-7,/,-4%
COc1ccc(C(=O)N2N=C(c3ccc(NS(C)(=O)=O)cc3)CC2c2cccs2)cc1 (stereo unspecified),-17%,18µM*,1%,-20,-5%,?
CN(C)c1ccc(-c2nc3ccc(Cl)cn3c2Nc2ccc3c(c2)OCCO3)cc1,?,/,/,/,/,15µM*
C=CCOc1c(Br)cc(/C=C2/C(=O)ON=C2C)cc1OC,?,7%,-3%,-1,13%,?
CC(=O)C[C@@H](O)CC(=O)[C@@H]1OC(=O)[C@@H](C)CCCCc2ccccc21,2%,6%,/,0,/,10%
Oc1ccc(-c2n[nH]c(=S)n2-c2ccc3c(c2)OCCO3)c(O)c1,?,3.7µM*,11%,-94*,?,?
CCOC(=O)C1=C(C)N(C)C(=O)NC1c1cccc2ccccc12 (stereo unspecified),?,0%,-7%,51,29%,26µM*
Cc1cc(N2CCN(C)CC2)nc2ccc(NC(=S)N3CCCCCC3)cc12,-4%,4%,9%,-5,23%,-30%
COc1ccc(C(=O)N2CCC[C@@]3(CCN(C(=O)Nc4ccccc4)C3)C2)cc1,-27%,/,3%,/,-38%,?
COc1ccc(S(=O)(=O)N(C)C[C@H]2Oc3c(NC(=O)C4CCCCC4)cccc3C(=O)N([C@H](C)CO)C[C@@H]2C)cc1,?,-7%,/,-21,/,23µM*
O=S(=O)(Cc1ccc(Cl)cc1)Nc1ccc2c(c1)OCO2,?,11%,-6%,-53*,-4%,?
CCc1nc2oc3cc(OC)ccc3c(=O)c2c(=O)n1Cc1ccccc1,?,-15%,-2%,-1,5%,?
O=C1Nc2cc(C(=O)NCCCN3CCCC3)ccc2S/C1=C\c1ccccc1,?,?,-19%,-9,-34%,18µM*
Cc1cccc(C)c1NC(=O)C1(C)CN(S(C)(=O)=O)CC(=O)N1Cc1cccs1 (stereo unspecified),?,/,/,0,/,5%
CC(C)Cn1c(=O)c2sccc2n2c(CCCC(=O)Nc3ccc(Cl)cc3)nnc12,?,/,/,/,/,18µM*
COc1cccc(CN2CC(O)=C(c3nc(-c4ccc(Cl)cc4)cs3)C2=N)c1,-18%,/,?,53,-36%,9.2µM*
COC(=O)C1=CN(c2cccc(OCc3ccccc3)c2)C(N)=C(C#N)C1c1cccc(OC)c1OC (stereo unspecified),15µM*,/,/,-4,/,15µM*
CSc1nc(N(C)NC(=O)c2ccc(F)cc2)c2ccccc2n1,0.58µM*,?,6%[0.365 µM],75,?,0.73µM*
COCCNc1ccnc(-c2ccccc2C)n1,-9%,/,9%,/,-2%,1%
CCN1CCN(c2nc3ccccc3n3cnnc23)CC1,-7%,15%,-5%,-20,8%,-22%
COc1cccc(CNc2nc3cc(-c4ccc(OC)cc4C)sc3c(=O)n2C)c1,?,/,/,-15,/,?
SMILES,DT40 TDP1 CPT,ELG1 repair inh,Gal4-VP16 FLuc,IL1B secr inh,RORg inh,TDP1 cell noCPT
O=C(c1cc(C(F)(F)F)cc(C(F)(F)F)c1)N1CCC[C@@]2(CCN(Cc3nccs3)C2)C1,14%,/,15%,/,-9%,-29%
FC(F)(F)c1cc(Sc2ccccc2)nc(-c2ccccn2)n1,?,18%,?,5,11µM*,15µM*
COc1ccc(C(=O)CSc2nnc(CCc3ccccc3)n2-c2ccccc2)cc1,16µM*,-13%,?,-17,16µM*,15µM*
O=C(CSCc1ccc(Cl)cc1)N1CCOCC1,-5%,?,-6%,-4,-10%,-8%
CCN1CCSc2ccc(C(=O)NCc3ccc(OC)cc3)cc21,-65%,/,/,/,/,?
[O-]/C(=C(\C(=S)Nc1ccc(SC(F)F)cc1)[n+]1ccccc1)c1cc(Cl)ccc1Cl,16µM*,?,-1%,-24,?,16µM*
NC(COCc1ccccc1)c1csc(Nc2cc(Oc3ccccc3)ncn2)n1 (stereo unspecified),?,/,/,-79*,/,26µM*
COc1ccc(NC(=O)c2cc(C3CCCCN3C(=O)CCc3ccccc3)on2)c(C)c1 (stereo unspecified),?,/,/,-3,/,?
CCN(CC(=O)Nc1c(F)cccc1F)C(=O)c1ccc(Cl)c(S(=O)(=O)N2CCCCC2)c1,-27%,-16%,0%,-22,13%,-17%
O=C(CCN1C(=O)/C(=C/c2ccccc2)SC1=S)Nc1ccccn1,-14%,18%,-9%,11,-33%,-13%
O=C(CNC(=O)c1ccccc1F)OCn1nnc2ccccc2c1=O,-4%,?,/,0,/,-4%
O=C(CC1C(=O)CCCC1=O)c1ccccc1,13µM*,22%,?,-204*,10µM*,?
Clc1ccccc1-c1nnc(-c2ccccc2Cl)o1,1%,?,-1%,-11,-19%,-12%
O=C(Nc1ccncc1)C1CCN(S(=O)(=O)c2ccc(Cl)c(C(F)(F)F)c2)CC1,16µM*,-5%,/,?,/,15µM*
CSc1cccc(NC(=S)N(Cc2ccc(C)cc2)Cc2cccnc2)c1,?,?,?,18,5µM*,21µM*
O=C(c1ccccc1)N1N=C(c2ccccc2)CC1c1ccccc1O (stereo unspecified),23µM*,-16%,4µM*,-108*,4.5µM*,?

# Assay outcomes deposited in PubChem BioAssay by National Center for Advancing Translational Sciences (NCATS).
